HttQ103 aggreg: mutant huntingtin aggregation inhibition; PC12 HttQ103-GFP aggregates, Acumen cytometry, 40 h; Potency, µM (series often up to 46.1 µM), usual class: inhibitors; 220,000 compounds, 1.1% hits; AID 1688; also: nearly all actives have a fitted effect of over 60% in size
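Huntingtin Q103 exon 1–GFP aggregates in induced PC12 cells (100 nM tebufenozide) were quantified by cytometry from lysates, with compounds dosed in titration.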
ALDH1A1 block: inhibitors of human aldehyde dehydrogenase 1A1; P00352; Purified ALDH1A1, NADH fluorescence, propionaldehyde substrate; Potency, µM (highest dose often 75.3 µM), hits mostly inhibitors; 220,000 compounds, 7.3% hits; active = well fitted inhibition curve with a large enough effect, not every such curve was filed as active; inconclusive = small, poorly fitted or top-dose-only effect, or another doubt; inactive = no such curve, though single readings can be large or run the other way
HPGD inh: HPGD (human) dehydrogenase inhibition; AID 894; 150,000 compounds, 4.3% hits; P15428; purified HPGD, NADH fluorescence kinetic, PGE2 substrate; Potency, µM, usual class: inhibitors; active = well fitted inhibition curve with a large enough effect, not every such curve was filed as active; inconclusive = small, poorly fitted or top-dose-only effect, or another doubt; inactive = no such curve, though single readings can be large or run the other way
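NADH formation kinetics: reaction with 30 uM PGE2 and 1 mM NAD+ (final), 20 nM enzyme, Tris-HCl pH 8 with Tween 20, after 15 min compound preincubation at room temperature. Fluorescence change, last versus first of five reads.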
PNC inhibitor: perinucleolar compartment assembly inhibition; PC3M PTB-GFP, PNC prevalence imaging, 16 h; hits give low values; activity change (PNC), negative = inhibition, % at 10 µM; 140,000 compounds, 3.1% hits; AID 2417;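 active = readout at or below -70, meaning at least 70% loss of cells showing the perinucleolar compartment, a nuclear body marking cancer cells; inconclusive = readout between -30 and a set limit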
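PC3M cells stably expressing PTB-GFP, 750–1000 cells/well, treated 16 h at 37 °C with compound (23 nl of library stock), in duplicate. After paraformaldehyde fixation and Hoechst stain, imaged at 20x; PNC prevalence scored by image analysis.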
HTT ATP protect: protects HTT-Q103 PC12 cells, measured by ATP; 230,000 compounds, 0.14% hits; PC12 HTT-Q103 induced, cytoprotection, ATP luminescence, 40 h; Potency, µM (titrated, usually from 56.4 µM), most hits filed as activators; AID 1471; also: nearly all actives have a fitted effect of over 45% in size
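ATP quantification (ATPlite) reports survival of PC12 cells in which tebufenozide, 100 nM final, switches on Htt exon 1 with 103 glutamines linked to GFP; compounds are titrated.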
CBFb-RUNX1 inh: inhibitors of human CBF-beta and RUNX1 interaction | Q01196+Q13951 | AlphaScreen CBFb-His/RUNX1-biotin binding, biochemical | Potency, µM (series often up to 59.8 µM), most hits filed as inhibitors | 230,000 tested, under 10 active | AID 1477
Target sequence (Q01196 whole entry, looked up): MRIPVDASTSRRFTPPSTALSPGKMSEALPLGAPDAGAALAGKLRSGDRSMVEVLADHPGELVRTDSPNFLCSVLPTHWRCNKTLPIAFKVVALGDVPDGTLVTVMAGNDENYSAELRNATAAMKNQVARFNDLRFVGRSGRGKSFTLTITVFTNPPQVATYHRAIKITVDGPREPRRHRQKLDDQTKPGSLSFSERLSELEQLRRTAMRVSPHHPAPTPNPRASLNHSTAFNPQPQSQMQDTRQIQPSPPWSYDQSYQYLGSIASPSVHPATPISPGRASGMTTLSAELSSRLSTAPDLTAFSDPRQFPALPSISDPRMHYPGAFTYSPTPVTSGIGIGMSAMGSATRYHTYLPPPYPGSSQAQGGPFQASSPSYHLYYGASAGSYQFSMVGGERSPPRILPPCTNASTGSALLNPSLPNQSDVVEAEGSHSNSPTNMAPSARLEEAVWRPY
Target sequence (Q13951 whole entry, looked up): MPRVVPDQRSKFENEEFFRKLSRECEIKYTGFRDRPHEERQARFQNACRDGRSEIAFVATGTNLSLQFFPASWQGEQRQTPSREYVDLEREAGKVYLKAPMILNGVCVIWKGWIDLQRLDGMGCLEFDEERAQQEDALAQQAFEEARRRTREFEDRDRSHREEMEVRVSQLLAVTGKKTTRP
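Interaction loss through any mechanism counts as activity. Pre-formed complex of His-CBF-beta and biotin-RUNX1 (30 nM apiece) is incubated with compound 15 min, then with 50 ng nickel and 50 ng streptavidin beads for 90 min before AlphaScreen detection.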
Large screens that a line does not name were inactive. This is a sample that favours compounds with a hit; in the whole collection about 11% have one here. Unless noted, calls follow the shape of the dose curve; as a rule, active = well fitted curve in the direction sought with a large enough effect; inconclusive = small, poorly fitted or top-dose-only effect, or another doubt; inactive = no such curve, though single readings can be large; an effect the other way counts as inactive or inconclusive.

C/C(=C\C(=O)C(F)(F)F)Nc1ccc(C(F)(F)F)cc1	ALDH1A1 block 22µM, PNC inhibitor inconclusive
COc1cccc(NC(=S)Nc2cc(C(=O)O)ccc2N2CC3CC(C2)c2cccc(=O)n2C3)c1 (stereo not drawn)	ALDH1A1 block inconclusive (no result: HPGD inh, PNC inhibitor)
O=C1OC(=O)[C@@H]2[C@@H]1[C@@H]1CC[C@H]2O1	none (no result: HttQ103 aggreg, ALDH1A1 block, HPGD inh, PNC inhibitor, CBFb-RUNX1 inh)
CC(C)CN1C(=S)SC(C)(C)C1n1oc(=O)n(-c2ccc(Cl)cc2)c1=O (stereo not drawn)	HttQ103 aggreg 25.1µM, ALDH1A1 block inconclusive
Cc1ccc(CNC(=O)c2ccc(CNc3c(N4CCCC4)c(=O)c3=O)cc2)cc1	ALDH1A1 block inconclusive, HPGD inh 14.1µM
O=C(NC(=S)Nc1ccc2c(c1)OCCO2)c1cccc2ccccc12	HttQ103 aggreg inconclusive, ALDH1A1 block 13µM, CBFb-RUNX1 inh inconclusive (no result: HTT ATP protect)
CCc1ccc(CN(C)C(=O)CCc2nnc(CCc3cccc(OC)c3)o2)nc1	none (no result: HPGD inh, PNC inhibitor)
Cc1cc(/C=c2/sc3nc4ccccc4n3c2=O)c(C)n1-c1ccccn1	ALDH1A1 block 13µM
N#C/C(C(=O)c1ccccc1)=C1/SC=C(N)N1c1ccccc1	ALDH1A1 block 3.16µM, HPGD inh 20µM
CC(C)c1[nH]nc2c1C(c1cccc(OC(=O)N3CCOCC3)c1)C(C#N)=C(N)O2 (stereo not drawn)	HttQ103 aggreg 3.2µM, ALDH1A1 block 22µM
CCC(=O)N1CCN(CCN=Cc2c(O)n(C3CCCCC3)c(=O)n(C3CCCCC3)c2=O)CC1	none (no result: HttQ103 aggreg, PNC inhibitor, HTT ATP protect, CBFb-RUNX1 inh)
COc1ccc2nc(C)cc(SCC(=O)N/N=C/c3ccc(O)c(O)c3)c2c1	ALDH1A1 block 28µM, CBFb-RUNX1 inh inconclusive (no result: HPGD inh, PNC inhibitor, HTT ATP protect)
CC1(C)NC(=O)N(CC(O)CN2C(=O)NC(C)(C)C2=O)C1=O	PNC inhibitor inconclusive
COc1cc(C2NC(=O)NC(O)(C(F)(F)F)C2C(=O)c2cccs2)ccc1O (stereo not drawn)	ALDH1A1 block 22.4µM
COc1ccc(-c2cnc(N)nc2-c2ccc(OC)cc2O)cc1	HttQ103 aggreg 11.2µM, HTT ATP protect inconclusive
Cc1[nH]nc2c1C(Cc1ccccc1)C(C#N)=C(N)O2 (stereo not drawn)	HPGD inh inconclusive
CCOc1ccc(-n2c(N)c(C(=O)N3CCN(C)CC3)sc2=S)cc1	HttQ103 aggreg inconclusive (no result: HPGD inh, PNC inhibitor)
S=c1[nH]nc(-c2cc(-c3ccco3)[nH]n2)n1-c1ccccc1	HttQ103 aggreg inconclusive, ALDH1A1 block inconclusive, HPGD inh 20µM
Cc1ccc(C2CN=NC23CCc2ccccc2C3=O)cc1 (stereo not drawn)	ALDH1A1 block inconclusive, HPGD inh 32µM
FC(F)(F)c1ccccc1-c1nccc(NCCN2CCOCC2)n1	none (no result: HttQ103 aggreg, HPGD inh, PNC inhibitor, CBFb-RUNX1 inh)
CCCCN1CCC[C@H]1CNC(=O)c1cc(C#N)c2ccccc2c1OC	none (no result: HttQ103 aggreg, ALDH1A1 block, HPGD inh, PNC inhibitor, HTT ATP protect)
O=C(NC(=S)Nc1ccc2c(c1)OCCO2)c1cccc(Br)c1	ALDH1A1 block 14µM, CBFb-RUNX1 inh inconclusive
O=C(Oc1ccccc1)N1CCC2(CC1)CCN(c1ccccn1)CC2	ALDH1A1 block inconclusive (no result: HttQ103 aggreg, PNC inhibitor, CBFb-RUNX1 inh)
Cc1cc(C)c2nc(SCC(=O)N3CC(=O)Nc4ccccc43)c(C#N)cc2c1	ALDH1A1 block inconclusive, HPGD inh inconclusive, PNC inhibitor -104
CC(C)(C)NC(=O)c1ccc2c(c1)C(=O)N(C1CCCCC1)C2=O	ALDH1A1 block 2.8µM
COC(=O)N1[C@H]2CC[C@@]3(C)C=C(C)O[C@]1(C)C3c1ccccc12	none (no result: HttQ103 aggreg, PNC inhibitor)
NS(=O)(=O)c1cccc(NC(=S)NC(=O)C23CC4CC(CC(C4)C2)C3)c1	ALDH1A1 block 28.2µM
Cc1nn(-c2cc(N3CCNCC3)ccc2[N+](=O)[O-])c(=O)c2ccccc12	ALDH1A1 block inconclusive, PNC inhibitor -97.0
COc1cccc(-c2nc(CS(=O)(=O)CC(=O)N3CCN(c4ccccn4)CC3)c(C)o2)c1	ALDH1A1 block 31.6µM, PNC inhibitor inconclusive
O=c1c(-c2ccc(F)c(F)c2)nc2cncnc2n1C1CC1	none (no result: HttQ103 aggreg, HPGD inh, PNC inhibitor, CBFb-RUNX1 inh)
Cc1ccc(S(=O)(=O)NCCSc2nnnn2-c2ccccc2)cc1	ALDH1A1 block 1µM, PNC inhibitor inconclusive
CCOC(=O)/C(C)=N/NC(C)=O	none (no result: HttQ103 aggreg, PNC inhibitor)
COc1ccc(OC)c(NC(=O)COC(=O)c2ccc(-n3cnnn3)cc2)c1	none (no result: HPGD inh)
CC(=O)c1ccc(C2C=CC(Oc3ccc(F)cc3C)C(CO)O2)cc1 (stereo not drawn)	none (no result: HttQ103 aggreg, HPGD inh, PNC inhibitor)
CCc1nnc(NS(=O)(=O)c2ccc(NC(=S)NC(=O)/C=C/c3ccccc3)cc2)s1	ALDH1A1 block inconclusive, HPGD inh inconclusive, CBFb-RUNX1 inh inconclusive
CSc1nsc(SC)c1C(=O)NCCNS(=O)(=O)c1ccc(C)cc1	ALDH1A1 block 25.1µM, HPGD inh 20µM, PNC inhibitor inconclusive
C[C@H](Cc1ccccc1)Nc1ncnc2c1ncn2[C@@H]1O[C@H](CO)[C@H](O)[C@H]1O	HPGD inh inconclusive (no result: HttQ103 aggreg, PNC inhibitor, HTT ATP protect)
COc1ccc(C2CC(c3ccccc3)=NN2C(=O)COC(=O)C2(C)CC2(Cl)Cl)cc1 (stereo not drawn)	HttQ103 aggreg inconclusive, ALDH1A1 block inconclusive (no result: HPGD inh, PNC inhibitor)
CC(C)=CCC/C(C)=C\COc1c2ccoc2cc2oc(=O)ccc12	ALDH1A1 block inconclusive, HPGD inh inconclusive, CBFb-RUNX1 inh inconclusive (no result: HttQ103 aggreg, PNC inhibitor)
FC1(F)C(F)(F)C(F)(F)C2(F)C(F)(F)C(F)(F)C(F)(F)C(F)(F)C2(F)C1(F)F (stereo not drawn)	none (no result: ALDH1A1 block, HPGD inh, PNC inhibitor, CBFb-RUNX1 inh)
Cc1ccsc1C(=O)N1CC(=O)Nc2ccccc21	PNC inhibitor inconclusive
O=C(Oc1ccccc1-c1csnn1)c1cccs1	ALDH1A1 block 17.8µM (no result: HPGD inh, PNC inhibitor)

Screens: PubChem, National Center for Advancing Translational Sciences (NCATS)
